Screening results from PubChem.
The list is not random: actives were taken first. Their share in the collection is about 1.3%.
BCLXL inh – inhibitors of human Bcl-xL, primary screen, biochemical, fluorescence polarization, HTS; GST-Bcl-xL / FITC-Bim BH3 peptide fluorescence polarization; inhibition, % at 10.9 µM; 320,000 tested, 0.7% active; AID 2129, 2009;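 active = inhibition above the mean of all tested compounds plus 3 SD, cutoff set per campaign, cut at about 30% in these data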;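 note: 0% = DMSO wells and 100% = unlabeled Bim-BH3 peptide competitor; inhibitors lower millipolarization by displacing the labeled peptide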
Target sequence (Q07817 whole entry, looked up): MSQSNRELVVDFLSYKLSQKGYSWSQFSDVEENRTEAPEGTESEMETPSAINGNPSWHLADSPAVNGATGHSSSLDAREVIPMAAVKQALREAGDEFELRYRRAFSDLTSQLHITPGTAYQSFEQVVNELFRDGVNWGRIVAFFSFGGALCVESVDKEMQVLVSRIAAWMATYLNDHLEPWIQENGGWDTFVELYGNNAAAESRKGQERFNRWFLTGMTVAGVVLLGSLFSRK
EBV gp42 inh – Epstein-Barr virus gp42 inhibitors, primary screen, biochemical, uHTS, fluorescence polarization. Fluorescence polarization binding assay, mP read-out. inhibition, % (tested at 21.74 µM). 220,000 tested, 0.42% active; in the data active = inhibition above about 50%
Target sequence (Q1HVG2 whole entry, looked up): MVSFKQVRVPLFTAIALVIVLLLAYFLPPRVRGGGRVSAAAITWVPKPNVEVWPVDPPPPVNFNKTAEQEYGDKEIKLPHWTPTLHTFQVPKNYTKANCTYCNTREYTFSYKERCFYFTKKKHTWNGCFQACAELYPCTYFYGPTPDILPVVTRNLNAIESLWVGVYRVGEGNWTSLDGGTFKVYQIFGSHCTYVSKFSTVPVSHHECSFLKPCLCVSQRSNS
E coli Lon inh – inhibitors of E. coli Lon protease, primary screen, biochemical, fluorescence polarization | purified E. coli Lon protease | inhibition, % at 7.94 µM | 360,000 tested, 0.42% active | AID 602123, 2011; in the data active = inhibition above about 13%, passing the limit was not always enough;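 note: 0% = enzyme with probe and DMSO and 100% = no enzyme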
GLD-1 RNA inh – GLD-1/TGE RNA complex disruptors, primary screen, biochemical, fluorescence polarization; Female germline-specific tumor suppressor gld-1 (Caenorhabditis elegans), Q17339; purified GLD-1 + fluorescein TGE RNA; inhibition, % at 5.96 µM; 320,000 tested, 0.44% active;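 active = percent inhibition above a per-plate cutoff, the plate mean of test compounds plus 3 SD, cut at about 30% in these data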;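 note: 0% = DMSO wells with GLD-1 and probe and 100% = wells lacking GLD-1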
MEX-5 binding – MEX-5 zinc finger RNA-binding disruptors – biochemical, C. elegans, fluorescence polarization, MLPCN library, primary screen; AID 1832, 2009; Zinc finger protein mex-5 (Caenorhabditis elegans), Q9XUB2; MEX-5/FITC-TCR2 RNA binding; active compounds read low; 300,000 tested, 0.38% active; activity score (negative = inhibition of binding), % at 10 µM;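 active = inhibition past about -25% in most replicates, and total fluorescence under double the plate's negative control median, limit read from the data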;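 note: 0% = DMSO and -100% = 5 µM competing unlabeled TCR2 RNA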
GLD-1 TGE cf – GLD-1/TGE RNA binding inhibitors, retest, confirmation, biochemical, fluorescence polarization, triplicate. inhibition, % at 5.96 µM. GLD-1/FL-TGE RNA fluorescence polarization. shares compounds with GLD-1 RNA inh. 550 tested, 10% active;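 active = average inhibition across triplicates above the hit cutoff set in the primary screen, cut at about 32% in these data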;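 note: 0% = GLD-1 with RNA probe and DMSO and 100% = wells lacking GLD-1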
* marks the source's active call; other numbers are inactive results; . = no result given.

SMILES	BCLXL inh	EBV gp42 inh	E coli Lon inh	GLD-1 RNA inh	MEX-5 binding	GLD-1 TGE cf
COC(=O)c1ccccc1NC(=O)CSc1nnc(C(CO)NC(=O)c2ccccc2Cl)n1C (stereo unspecified)	-3	-7	0	5	-1	.
Cc1c(C(=O)OCC(=O)N(C)Cc2ccc(Cl)cc2)oc2ccccc12	4	.	7	-2	.	.
Cn1cc(/C=N\O)nc2c(=O)n(-c3ccccc3)c(=O)nc1-2	36*	-16	-2	35*	-14	8
CNc1ccccc(-c2ccc3ccccc3n2)c1=O	48*	19	2	35*	-3	-5
CCOCCCNC(=O)c1c[nH]c2ccc(OCC)cc2c1=O	11	-9	9	-5	1	.
CN(C)/C=C1\SC(=S)N(c2ccc(Br)cc2)C1=O	131*	10	-10	73*	-5	32*
CCN(CC)c1ccc(/C=C(\C#N)C(N)=O)cc1	.	-97	-62	.	.	.
N=C1/C(=C\c2coc3ccccc3c2=O)C(=O)N=C2SC(c3ccncc3)=NN12	-28	-59	-351	-84	0	.
O=c1[nH]c2cc3c(cc2cc1CN(Cc1ccccc1)Cc1nnnn1Cc1ccco1)OCCO3	.	-12	-34	.	-1	.
N#CC1=C2N=C(N)c3ccccc3N2C2=C(C(=O)CCC2)C1c1cccc(Cl)c1 (stereo unspecified)	21	1	5	48*	1	-1
CN1C(=O)c2ccc(N3CCCC3)cc2C1=O	48*	32	7	36*	-10	9
CCC(C)NC(=O)c1ccc(Cl)c(S(=O)(=O)Nc2ccccc2N2CCOCC2)c1 (stereo unspecified)	6	.	-9	9	.	.
Cc1ccc(-n2[nH]c(C)c(C=Nc3ccc4[nH]c(=O)[nH]c4c3)c2=O)cc1	17	24	2	8	-2	.
Cc1ccc(/C=C2/NC(=O)N(Cc3ccccc3)C2=O)o1	38*	-50	4	50*	-2	-88
O=C(CN(C1CCCCC1)C1CCCCC1)N1CCc2ccccc2C1	6	-1	-4	39*	1	0
CO/N=C\Cc1oc(=O)c(NC(=O)c2ccccc2)cc1C(=O)OC	36*	-23	7	37*	0	-10
C[C@@H](NC(=O)[C@@H]1CCCN1C(=O)[C@@H]1CCCN1C(=O)c1ccc(Cl)cc1)c1ccccc1	.	.	-4	.	.	.
COC(=O)CN1C(=O)N/C(=C/c2ccc(C)o2)C1=O	29	-12	12	63*	-6	-8
COc1cc(/C=c2\sc3nc(-c4ccncc4)nn3c2=O)ccc1OC(C)=O	.	37	.	.	.	.
CCOC(=O)C1CC(=O)c2cc(OC)c(OC)cc2C1 (stereo unspecified)	-1	-12	-8	60*	1	1
Cc1ccc2nc(-c3ccco3)c(CC(C)(C)C)n2c1	.	.	11	.	.	.
N#Cc1c(-c2ccco2)cc(-c2cccnc2)nc1N	46*	2	5	44*	-1	-4
O=C(C[n+]1cc(Br)cc(Br)c1)c1ccc(Cl)cc1	2	.	4	-5	2	.
Cc1ccc(CSC2=Nc3ccccc3C3=NC(CCC(=O)NCc4ccco4)C(=O)N23)cc1 (stereo unspecified)	4	-3	-5	5	3	.
O=C(CN1CCCCCCC1)Nc1cc(Cl)cc(Cl)c1	3	-9	12	33*	5	3
SMILES	BCLXL inh	EBV gp42 inh	E coli Lon inh	GLD-1 RNA inh	MEX-5 binding	GLD-1 TGE cf
Cc1c(Br)cc(C(=O)O)c(C)c1C	3	-14	9	7	0	.
O=C(N/N=C/c1ccc(-c2cccc([N+](=O)[O-])c2)o1)c1ccccc1O	11	5	5	8	3	.
COC(=O)c1ccc(CNC(=O)Cn2nnnc2CN(C)C(C)C)cc1	4	.	-5	138*	-2	-4
O=C(O)[C@@H]1[C@@H]2C[C@@H]2CN1c1ncccc1[N+](=O)[O-]	47*	10	7	39*	-3	-2
CCC1OC2(C)OC(=N)C1(C#N)C(C#N)(C#N)C2c1ccccc1 (stereo unspecified)	60*	-14	-21	44*	-9	-1
Cc1c(NC=C(C#N)C#N)c(=O)n(-c2ccccc2)n1C	86*	-6	5	35*	0	1
Cc1ccc(-c2cn3cccnc3n2)cc1NC(=O)c1cccs1	4	-3	4	31*	-2	-4
COc1ccc(/C=C(\CC(=O)O)c2nc3ccccc3s2)cc1O	7	7	5	55*	2	39*
O=C1CCCC2=C1Sc1ccccc1N2	58*	65*	25	31*	-7	20
COc1ccccc1CNC(=O)COC(=O)c1ncc(Cl)c(Cl)c1Cl	0	.	-4	6	0	.
O=C(CN(Cc1ccccc1)C(=O)CCl)c1cccc(Br)c1	-3	.	6	5	.	.
COC(=O)c1c(NC(=O)CSc2nnc(C)c(=O)[nH]2)sc(C)c1C	8	3	-9	-4	3	.
COCCn1c(SCC(=O)NC(=O)Cc2ccccc2)nc2ccccc2c1=O	0	.	13	5	.	.
COCCn1c(-c2ccc3ccccc3c2)nc2c1c(=O)[nH]c(=O)n2CC(C)C	3	.	1	-2	2	.
N#Cc1cccc(NC(=O)c2cc(C3CCCCN3S(=O)(=O)c3ccccc3)on2)c1 (stereo unspecified)	.	.	0	.	.	.
CC(=O)NS(=O)(=O)c1ccc(NC(=O)C(C)NS(=O)(=O)/C=C/c2ccccc2)cc1 (stereo unspecified)	.	.	-11	4	.	.
CC(=O)Nc1cccc(C(=O)NC2CCCc3c2cnn3-c2cc(C)cc(C)c2)c1 (stereo unspecified)	-6	.	-12	58*	0	1
CC(C)NC(=NCc1ccc(Cl)cc1Cl)Nc1ccccc1	4	.	-9	11	0	.
CCCN1C(=O)/C(=C\C=C2/Sc3ccccc3N2CCO)SC1=S	-4	-7	-33	-5	0	.
c1ccc2c(c1)sc1nnnn12	6	-18	2	4	-1	.
CC1CN(C(=O)C2CC2)C(C)CN1C(=O)C1CC1 (stereo unspecified)	2	-12	-4	34*	-1	-5
